In one assay the target is pT7_6His-AlfaTag-HOXD13 (human, UniProt P35453 263-343). Nature of the assay: PADIT-seq. The note with it: dsDNA, one strand shown.
A further assay deals with pT7_6His-AlfaTag-ZIF268 (human, UniProt P18146 335-423). Nature of the assay: PADIT-seq. The note with it: dsDNA, one strand shown.

Sequence of pT7_6His-AlfaTag-HOXD13 (P35453 263-343): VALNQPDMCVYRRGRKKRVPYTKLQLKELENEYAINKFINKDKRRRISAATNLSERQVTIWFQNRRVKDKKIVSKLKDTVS

For “CTCGAGGATATCAAGATCTGGCCTCGGCGGAGTAAAAGGAACCTCTAGCTAGCCGACTCACTATAGGGATAATCGCCCTGAGCAAAGACC”, the binding signal was -0.327 ± 0.108 log2FC with pT7_6His-AlfaTag-HOXD13 and 0.0307 ± 0.0975 log2FC in the assay with pT7_6His-AlfaTag-ZIF268.

In the case of “CTCGAGGATATCAAGATCTGGCCTCGGCTTTTTAGGCGGAACCTCTAGCTAGCCGACTCACTATAGGGATAATCGCCCTGAGCAAAGACC”, the binding signal turned out to be 0.0492 ± 0.119 log2FC with pT7_6His-AlfaTag-HOXD13 and 0.0276 ± 0.11 log2FC with pT7_6His-AlfaTag-ZIF268.

With “CTCGAGGATATCAAGATCTGGCCTCGGCAGTGTAAAAGGAACCTCTAGCTAGCCGACTCACTATAGGGATAATCGCCCTGAGCAAAGACC”, the binding signal in the assay with pT7_6His-AlfaTag-HOXD13 amounted to 0.712 ± 0.08 log2FC; with pT7_6His-AlfaTag-ZIF268, 0.045 ± 0.0778 log2FC.

“CTCGAGGATATCAAGATCTGGCCTCGGCAACCTAAAAGGAACCTCTAGCTAGCCGACTCACTATAGGGATAATCGCCCTGAGCAAAGACC”: the values for the binding signal in the assay with pT7_6His-AlfaTag-HOXD13 and with pT7_6His-AlfaTag-ZIF268 were -0.715 ± 0.12 log2FC and 0.113 ± 0.099 log2FC, respectively.

As to “CTCGAGGATATCAAGATCTGGCCTCGGCGTTTTAGCCGGAACCTCTAGCTAGCCGACTCACTATAGGGATAATCGCCCTGAGCAAAGACC”, the binding signal was -0.579 ± 0.147 log2FC with pT7_6His-AlfaTag-HOXD13 and 0.0458 ± 0.125 log2FC in the assay with pT7_6His-AlfaTag-ZIF268.

Take “CTCGAGGATATCAAGATCTGGCCTCGGCCGCCCACTGGGAACCTCTAGCTAGCCGACTCACTATAGGGATAATCGCCCTGAGCAAAGACC”: the results for the binding signal with pT7_6His-AlfaTag-HOXD13 and with pT7_6His-AlfaTag-ZIF268 were -0.571 ± 0.123 log2FC and 0.278 ± 0.104 log2FC, respectively.

In the case of “CTCGAGGATATCAAGATCTGGCCTCGGCGTTTTAGCAGGAACCTCTAGCTAGCCGACTCACTATAGGGATAATCGCCCTGAGCAAAGACC”, the binding signal was found to be 0.799 ± 0.115 log2FC with pT7_6His-AlfaTag-HOXD13 and 0.0694 ± 0.112 log2FC with pT7_6His-AlfaTag-ZIF268.

As for “CTCGAGGATATCAAGATCTGGCCTCGGCGCGGGGGCGGGAACCTCTAGCTAGCCGACTCACTATAGGGATAATCGCCCTGAGCAAAGACC”, the binding signal is -0.903 ± 0.133 log2FC in the assay with pT7_6His-AlfaTag-HOXD13 and 3.63 ± 0.0947 log2FC in the assay with pT7_6His-AlfaTag-ZIF268.

For “CTCGAGGATATCAAGATCTGGCCTCGGCTTTTTATCGGGAACCTCTAGCTAGCCGACTCACTATAGGGATAATCGCCCTGAGCAAAGACC”, the binding signal in the assay with pT7_6His-AlfaTag-HOXD13 amounted to 1.91 ± 0.0856 log2FC; with pT7_6His-AlfaTag-ZIF268, 0.00149 ± 0.091 log2FC.

In the case of “CTCGAGGATATCAAGATCTGGCCTCGGCTACATAAAAGGAACCTCTAGCTAGCCGACTCACTATAGGGATAATCGCCCTGAGCAAAGACC”, the binding signal with pT7_6His-AlfaTag-HOXD13 turned out to be 2.05 ± 0.0966 log2FC; in the assay with pT7_6His-AlfaTag-ZIF268 it was 0.0761 ± 0.103 log2FC.

With “CTCGAGGATATCAAGATCTGGCCTCGGCAGATTAAAAGGAACCTCTAGCTAGCCGACTCACTATAGGGATAATCGCCCTGAGCAAAGACC”, the binding signal was 1.14 ± 0.0686 log2FC in the assay with pT7_6His-AlfaTag-HOXD13 and 0.0127 ± 0.0692 log2FC in the assay with pT7_6His-AlfaTag-ZIF268.

“CTCGAGGATATCAAGATCTGGCCTCGGCCGCGCCCGCGGAACCTCTAGCTAGCCGACTCACTATAGGGATAATCGCCCTGAGCAAAGACC”: the results for the binding signal with pT7_6His-AlfaTag-HOXD13 and with pT7_6His-AlfaTag-ZIF268 were -1.09 ± 0.134 log2FC and 0.0207 ± 0.105 log2FC, respectively.

Regarding “CTCGAGGATATCAAGATCTGGCCTCGGCGCGAAGGCGGGAACCTCTAGCTAGCCGACTCACTATAGGGATAATCGCCCTGAGCAAAGACC”, the binding signal in the assay with pT7_6His-AlfaTag-HOXD13 was -1.08 ± 0.132 log2FC; with pT7_6His-AlfaTag-ZIF268, 0.278 ± 0.0993 log2FC.

In the case of “CTCGAGGATATCAAGATCTGGCCTCGGCATTTGGGCGGGAACCTCTAGCTAGCCGACTCACTATAGGGATAATCGCCCTGAGCAAAGACC”, the values for the binding signal with pT7_6His-AlfaTag-HOXD13 and with pT7_6His-AlfaTag-ZIF268 were -0.941 ± 0.11 log2FC and 0.125 ± 0.0899 log2FC, respectively.

On to “CTCGAGGATATCAAGATCTGGCCTCGGCTTTTTAGAAGGAACCTCTAGCTAGCCGACTCACTATAGGGATAATCGCCCTGAGCAAAGACC”, for which the binding signal with pT7_6His-AlfaTag-HOXD13 was 0.559 ± 0.108 log2FC; in the assay with pT7_6His-AlfaTag-ZIF268 it was 0.0735 ± 0.104 log2FC.

With “CTCGAGGATATCAAGATCTGGCCTCGGCGTTTTATGCGGAACCTCTAGCTAGCCGACTCACTATAGGGATAATCGCCCTGAGCAAAGACC”, the figures for the binding signal with pT7_6His-AlfaTag-HOXD13 and with pT7_6His-AlfaTag-ZIF268 were 2.07 ± 0.0741 log2FC and 0.0171 ± 0.08 log2FC, respectively.

For the sequence “CTCGAGGATATCAAGATCTGGCCTCGGCGTATGGGCGGGAACCTCTAGCTAGCCGACTCACTATAGGGATAATCGCCCTGAGCAAAGACC”, the binding signal in the assay with pT7_6His-AlfaTag-HOXD13 is -0.957 ± 0.105 log2FC; in the assay with pT7_6His-AlfaTag-ZIF268, 0.246 ± 0.0831 log2FC.

On to “CTCGAGGATATCAAGATCTGGCCTCGGCCGTTGGGCGGGAACCTCTAGCTAGCCGACTCACTATAGGGATAATCGCCCTGAGCAAAGACC”, for which the values for the binding signal with pT7_6His-AlfaTag-HOXD13 and with pT7_6His-AlfaTag-ZIF268 were -0.921 ± 0.107 log2FC and 0.0419 ± 0.0862 log2FC, respectively.

Regarding “CTCGAGGATATCAAGATCTGGCCTCGGCGTTTTAAGTGGAACCTCTAGCTAGCCGACTCACTATAGGGATAATCGCCCTGAGCAAAGACC”, the binding signal with pT7_6His-AlfaTag-HOXD13 came out at 0.876 ± 0.107 log2FC; with pT7_6His-AlfaTag-ZIF268, 0.00666 ± 0.106 log2FC.

Take “CTCGAGGATATCAAGATCTGGCCTCGGCTTTTTACAGGGAACCTCTAGCTAGCCGACTCACTATAGGGATAATCGCCCTGAGCAAAGACC”: the binding signal with pT7_6His-AlfaTag-HOXD13 came out at 3.18 ± 0.0923 log2FC; with pT7_6His-AlfaTag-ZIF268, 0.066 ± 0.102 log2FC.

Take “CTCGAGGATATCAAGATCTGGCCTCGGCATTTTACGGGGAACCTCTAGCTAGCCGACTCACTATAGGGATAATCGCCCTGAGCAAAGACC”: the results for the binding signal in the assay with pT7_6His-AlfaTag-HOXD13 and with pT7_6His-AlfaTag-ZIF268 were 3.18 ± 0.0854 log2FC and 0.0766 ± 0.0939 log2FC, respectively.

On to “CTCGAGGATATCAAGATCTGGCCTCGGCTTATTAAAAGGAACCTCTAGCTAGCCGACTCACTATAGGGATAATCGCCCTGAGCAAAGACC”, for which the values for the binding signal with pT7_6His-AlfaTag-HOXD13 and in the assay with pT7_6His-AlfaTag-ZIF268 were 3.06 ± 0.0807 log2FC and 0.0487 ± 0.0902 log2FC, respectively.

As to “CTCGAGGATATCAAGATCTGGCCTCGGCGTTTTACCAGGAACCTCTAGCTAGCCGACTCACTATAGGGATAATCGCCCTGAGCAAAGACC”, the binding signal in the assay with pT7_6His-AlfaTag-HOXD13 came out at 0.423 ± 0.103 log2FC; with pT7_6His-AlfaTag-ZIF268, 0.0291 ± 0.0981 log2FC.

On to “CTCGAGGATATCAAGATCTGGCCTCGGCTCTATAAAAGGAACCTCTAGCTAGCCGACTCACTATAGGGATAATCGCCCTGAGCAAAGACC”, for which the binding signal with pT7_6His-AlfaTag-HOXD13 came out at 2.9 ± 0.0831 log2FC; with pT7_6His-AlfaTag-ZIF268, 0.0429 ± 0.0922 log2FC.

Regarding “CTCGAGGATATCAAGATCTGGCCTCGGCACGTGGGCGGGAACCTCTAGCTAGCCGACTCACTATAGGGATAATCGCCCTGAGCAAAGACC”, the binding signal is -0.888 ± 0.116 log2FC with pT7_6His-AlfaTag-HOXD13 and 3.56 ± 0.0868 log2FC with pT7_6His-AlfaTag-ZIF268.

In the case of “CTCGAGGATATCAAGATCTGGCCTCGGCGCGTGGGTCGGAACCTCTAGCTAGCCGACTCACTATAGGGATAATCGCCCTGAGCAAAGACC”, the values for the binding signal with pT7_6His-AlfaTag-HOXD13 and with pT7_6His-AlfaTag-ZIF268 were -0.691 ± 0.125 log2FC and 1.38 ± 0.0983 log2FC, respectively.

For the origin of these results see article doi:10.1101/2024.03.05.583629.
